Experiment [1] is described as follows: Caspase-3/7 induction in HepG2 cells by small molecules, qHTS assay (AID 1346978). Also: nearly all actives have a fitted effect of over 15% in size. Also: potency is read from the fitted curve at half-maximal effect. As to caspase activation: % is scaled to controls: 0 for no effect and ±100 for the full control effect. Put shortly: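 Wild-type HepG2 cells (2,000/well) were settled 5 h at 37 C, 5% CO2, then exposed to compounds in DMSO for 17 h. Caspase-3/7 activity was read by luminescence 30 min after adding Caspase-Glo 3/7 reagent at room temperature.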
Background: qHTS replaces the single test concentration by a dilution series.

Experiment [2] in a line: Caspase-3/7 induction in CHO-K1 cells by small molecules, qHTS cell viability counter screen (AID 1346979). Also: nearly all actives have a fitted effect of over 35% in size. Also: potency is read from the fitted curve at half-maximal effect. Put shortly:
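Following a 5hr settling period, CHO-K1 cells at 1,500 per well received DMSO-dissolved compounds. Cell viability was quantified 16hr later by CellTiter-Fluor fluorescence, measured after 1hr with reagent at 37C.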

Experiment [3] is described as follows: Caspase-3/7 induction in CHO-K1 cells by small molecules, qHTS assay (AID 1346980). Also: % is scaled to controls: 0 for no effect and ±100 for the full control effect; nearly all actives have a fitted effect of over 15% in size. In short, it runs like this:
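Wild-type cells were seeded at 1,500 per well and settled 5 hr at 37 C, 5% CO2, then exposed to DMSO-dissolved compounds for 17 hr. Caspase-Glo 3/7 reagent was added, and luminescence was read after 30min at room temperature.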

Experiment [4] in a line: Caspase-3/7 induction in HepG2 cells by small molecules, qHTS cell viability counter screen (AID 1346981). Also: nearly all actives have a fitted effect of over 30% in size. Also: potency is read from the fitted curve at half-maximal effect. In short, it runs like this:
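CellTiter-Fluor fluorescence measured viability in the same wells used for Caspase-Glo 3/7. HepG2 (wild type) at 2,000 cells/well were pre-incubated 5 hr, dosed, and given reagent at 16 hr, with 1 hr further at 37C.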

Experiment [5] has as its target Nuclear receptor subfamily 1 group I member 2 (Homo sapiens) (UniProt O75469). Kind of experiment: Human pregnane X receptor (PXR) small molecule agonists, qHTS assay (AID 1346982). Also: nearly all actives have a fitted effect of over 35% in size. Also: potency is read from the fitted curve at half-maximal effect. As to activation: % is scaled to controls: 0 for no effect and ±100 for the full control effect. In short, it runs like this: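 Agonist mode: luminescence from ONE-Glo after 24 h compound exposure at 37C in HepG2 cells carrying hPXR-responsive CYP3A4 luciferase, plated in charcoal-stripped serum medium 5 h beforehand.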

For experiment [6], the target named is Acetylcholinesterase (Homo sapiens) (UniProt P22303). Kind of experiment: Acetylcholinesterase (AChE) small molecule antagonists: colormetric cell-based qHTS assay (AID 1347395; calls by dose curve; also: % is scaled to controls: 0 for no effect and ±100 for the full control effect; nearly all actives have a fitted effect of over 30% in size). In short, it runs like this: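 After overnight attachment at 37 C, SH-SY5Y cells get 30 min compound exposure; detection cocktail (acetylthiocholine, DTNB) then incubates 90 min at 37 C, and absorbance reflects AChE-generated thiocholine.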

Experiment [7] has as its target Nuclear receptor subfamily 1 group I member 2 (Homo sapiens) (UniProt O75469). Kind of experiment: CYP3A4 induction through human pregnane X receptor (PXR) by small molecules, qHTS assay (AID 1346984). Also: % is scaled to controls: 0 for no effect and ±100 for the full control effect; nearly all actives have a fitted effect of over 40% in size. Put shortly:
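Read-out is luminescence after One-Glo addition, following a 3 hr, 37C incubation with Luciferin-IPA CYP3A4 substrate (3uM final). Before that, compounds were on DPX-2 cells (HepG2 co-transfected with PXR element plus CYP3A4-promoter luciferase) for 24 hr at 37C.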

Experiment [8] has the same target. In words: Human pregnane X receptor (PXR) activation by small molecules, qHTS assay (AID 1346985). Also: nearly all actives have a fitted effect of over 40% in size. Also: potency is read from the fitted curve at half-maximal effect. As to activation: % is scaled to controls: 0 for no effect and ±100 for the full control effect. In short, it runs like this: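 DPX-2 cells (HepG2 co-transfected with a PXR response element and a CYP3A4-promoter luciferase construct) were seeded at 2,000 per well, rested 5 hr at 37C, then exposed to DMSO-dissolved compounds for 24 hr. Activation was read as luciferase luminescence.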

Experiment [9] has as its target Nuclear receptor subfamily 1 group I member 2 (Rattus norvegicus) (UniProt Q9R1A7). In words: Rat pregnane X receptor (rPXR) activation by small molecules, qHTS assay (AID 1346983). Also: potency is read from the fitted curve at half-maximal effect; nearly all actives have a fitted effect of over 20% in size. The note with it: rPXR luciferase reporter cells, One-Glo luminescence, 24 h; max activation: stronger effect = higher value. Put shortly:
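Cell-based rPXR luciferase reporter assay, 2,000 cells per well, rested 5hr at 37 C before compound addition in DMSO, then 24 hr at 37 C. One-Glo reagent was added and luminescence read after 30 min at room temperature.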

These results are taken from PubChem BioAssay (Tox21).

“And” between values parts separate entries of the source, which are not always exact repeats. Equal values may be shown once. Inconclusive results are not listed. Some compounds were tested as several samples or in several runs, with calls that do not always agree. The source made the active and inactive calls. Unless noted, calls follow the shape of the dose curve; as a rule, active = well fitted curve in the direction sought with a large enough effect in the repeat runs; inconclusive = weak or mixed curves; inactive = no such curve, though single readings can be large; an effect the other way counts as inactive or inconclusive.

Chain of Nuclear receptor subfamily 1 group I member 2 (Homo sapiens) (O75469 whole entry, looked up): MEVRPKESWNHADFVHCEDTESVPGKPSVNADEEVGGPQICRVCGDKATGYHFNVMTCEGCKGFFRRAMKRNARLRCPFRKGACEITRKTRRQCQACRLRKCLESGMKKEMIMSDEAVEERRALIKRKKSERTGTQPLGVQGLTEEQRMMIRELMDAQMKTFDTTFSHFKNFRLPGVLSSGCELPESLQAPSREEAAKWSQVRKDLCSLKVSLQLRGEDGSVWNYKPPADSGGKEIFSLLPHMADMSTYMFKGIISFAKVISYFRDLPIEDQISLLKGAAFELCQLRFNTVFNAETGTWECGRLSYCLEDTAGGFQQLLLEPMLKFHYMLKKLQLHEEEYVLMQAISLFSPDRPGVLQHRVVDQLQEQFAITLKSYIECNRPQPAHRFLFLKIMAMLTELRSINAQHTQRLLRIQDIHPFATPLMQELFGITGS
Chain of Acetylcholinesterase (Homo sapiens) (P22303 whole entry, looked up): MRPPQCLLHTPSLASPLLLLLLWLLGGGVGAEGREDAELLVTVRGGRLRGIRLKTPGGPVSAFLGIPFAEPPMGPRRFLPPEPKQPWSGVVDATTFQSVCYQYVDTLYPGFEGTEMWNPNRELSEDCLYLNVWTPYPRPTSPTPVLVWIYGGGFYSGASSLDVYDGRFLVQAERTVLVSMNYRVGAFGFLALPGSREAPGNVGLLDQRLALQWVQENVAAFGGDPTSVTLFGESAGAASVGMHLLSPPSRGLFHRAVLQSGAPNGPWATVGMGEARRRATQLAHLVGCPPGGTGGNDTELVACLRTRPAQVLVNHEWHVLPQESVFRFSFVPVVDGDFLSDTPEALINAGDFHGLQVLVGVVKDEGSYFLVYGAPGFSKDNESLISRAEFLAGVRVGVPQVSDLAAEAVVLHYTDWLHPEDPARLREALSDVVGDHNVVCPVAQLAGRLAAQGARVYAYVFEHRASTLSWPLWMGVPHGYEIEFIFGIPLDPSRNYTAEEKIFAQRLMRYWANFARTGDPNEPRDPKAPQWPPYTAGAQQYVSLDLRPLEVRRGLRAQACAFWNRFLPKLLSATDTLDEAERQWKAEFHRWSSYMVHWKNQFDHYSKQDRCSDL
Chain of Nuclear receptor subfamily 1 group I member 2 (Rattus norvegicus) (Q9R1A7 whole entry, looked up): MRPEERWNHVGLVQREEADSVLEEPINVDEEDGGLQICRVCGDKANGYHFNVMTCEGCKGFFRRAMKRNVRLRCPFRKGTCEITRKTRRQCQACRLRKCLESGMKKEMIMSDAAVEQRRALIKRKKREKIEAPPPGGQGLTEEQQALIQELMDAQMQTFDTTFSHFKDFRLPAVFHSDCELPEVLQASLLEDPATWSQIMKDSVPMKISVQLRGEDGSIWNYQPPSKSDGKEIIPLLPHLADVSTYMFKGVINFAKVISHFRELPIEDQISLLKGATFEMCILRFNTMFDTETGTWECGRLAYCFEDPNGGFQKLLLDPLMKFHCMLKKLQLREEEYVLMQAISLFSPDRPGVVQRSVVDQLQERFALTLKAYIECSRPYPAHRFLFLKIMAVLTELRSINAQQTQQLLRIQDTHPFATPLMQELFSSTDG

Consider `[Hg+2].[I-].[I-]`, for which the Potency entry in experiment [1], in [3] and in [6] was “inactive” each time. Besides, the Potency was 21.7 µM (active) in experiment [2], 61.1 µM (active) in [4] and 2.43 µM (active) in [5].
Take `C[CH2][Hg][N]1C(=O)C2C(C1=O)C1(Cl)C(Cl)=C(Cl)C2(Cl)C1(Cl)Cl` (stereo unspecified): in experiment [1], the caspase activation is -9.39% [at 19 µM] (inactive). Besides, in [2], the Potency is 11.6 µM (active). Besides, the caspase-3/7 activation in experiment [3] is -6.08% [at 19 µM] (inactive). Besides, the activity, negative = inhibition in experiment [6] is 0.291% [at 23.6 µM] (inactive).
As to `Clc1ccc(CCC(Cn2ccnc2)Sc2c(Cl)cccc2Cl)cc1` (stereo unspecified), the Potency result in [1], in experiment [3], in experiment [7] and in experiment [6] was “inactive” in each case. Also, the Potency in [2] is 11.9 µM (active); in [8] it was 4.47 µM (active).
With `Nc1ccc(Cl)cc1C(=O)c1ccccc1`, the Potency entry in [1], in experiment [3] and in experiment [6] was “inactive” in each case. The Potency in experiment [2] and in [5] was 61.1 µM (active) in each case.
As to `Cn1cc(C2=C(c3cn(C4CCN(Cc5ccccn5)CC4)c4ccccc34)C(=O)NC2=O)c2ccccc21`, the Potency result in experiment [1], in experiment [3], in experiment [5] and in experiment [6] was “inactive” in each case. Further, the Potency in experiment [2] and in [4] was 10.6 µM (active) each time.
As for `O=c1c(C2CC(c3ccc(-c4ccc(Br)cc4)cc3)Cc3ccccc32)c(O)sc2ccccc12` (stereo unspecified), the Potency result in [1], in experiment [3] and in experiment [6] was “inactive” each time. The Potency in experiment [2] and in experiment [5] was 18.8 µM (active) throughout.
Turning to `C[C@H]1O[C@@H](O[C@H]2[C@@H](O)C[C@H](O[C@H]3[C@@H](O)C[C@H](O[C@H]4CC[C@@]5(C)[C@H](CC[C@@H]6[C@@H]5CC[C@]5(C)[C@@H](C7=CC(=O)OC7)CC[C@]65O)C4)O[C@@H]3C)O[C@@H]2C)C[C@H](O)[C@@H]1O`, the Potency result in experiment [1], in experiment [2], in experiment [3], in experiment [4], in [8] and in experiment [6] was “inactive” throughout.
For the compound `CC1(C)[C@H](C(=O)O[C@H](C#N)c2cccc(Oc3ccccc3)c2)[C@@H]1/C=C(\Cl)C(F)(F)F`, the Potency result in [1], in experiment [2], in experiment [3] and in [6] was “inactive” each time. Besides, the Potency in experiment [5] was 3.57 µM (active) and 2.43 µM (active).
Consider `Nc1ccc(Cc2ccc(N)c(Cl)c2)cc1Cl`, for which the Potency entry in experiment [1] and in experiment [3] was “inactive” each time. Also, the figures for the Potency in experiment [2] and in experiment [5] were 59.1 µM (active) and 52.7 µM (active), respectively.
In the case of `CNC(C)Cc1ccc2c(c1)OCO2` (stereo unspecified), the Potency entry in experiment [1], in experiment [2], in [3], in experiment [4] and in experiment [6] was “inactive” throughout.
For the compound `CCCCCCCCCCCCCCCC[n+]1ccccc1`, the Potency entry in experiment [1], in experiment [3], in experiment [7] and in experiment [8] was “inactive” throughout. Further, the Potency in experiment [2] was 25.5 µM (active) [middle of 4 runs]; in experiment [5] it was 10.1 µM (active) and inactive and 12 µM (active).
As to `N#CNC#N`, the Potency entry in [1], in experiment [2], in [3], in experiment [5] and in experiment [6] was “inactive” throughout.
Regarding `O=[N+]([O-])c1ccc2ccc3cccc4ccc1c2c34`, the Potency result in experiment [1], in [3] and in [6] was “inactive” each time. Besides, the Potency was 43.2 µM (active) in experiment [2] and 21.7 µM (active) in experiment [5].
`[CH3][Hg][Cl]`: the Potency entry in experiment [1], in [3], in [5] and in experiment [6] was “inactive” in each case. In experiment [2], the Potency is 7.67 µM (active).
For `CC(C)CCCCCOC(=O)c1ccccc1C(=O)OCCCCCC(C)C`, the Potency result in experiment [1], in experiment [3] and in [6] was “inactive” throughout. Moreover, the values for the Potency in experiment [2] and in [5] were 60.4 µM (active) and 48 µM (active), respectively.
With `COP(=O)(CCC(=O)NCO)OC`, the Potency result in experiment [1], in experiment [2], in [3], in experiment [4], in experiment [5] and in experiment [6] was “inactive” in each case.
Regarding `CC(C)(COCC1CO1)COCC1CO1` (stereo unspecified), the Potency entry in [1], in experiment [2], in experiment [3], in experiment [4], in experiment [5] and in experiment [6] was “inactive” in each case.
On to `Cc1cc(N=Nc2ccccc2C)ccc1N`, for which the Potency in experiment [1] was 1.37 µM (active) and 969 nM (active); in experiment [2], 30.6 µM (active) and 61.1 µM (active); in [4], 3.86 µM (active) and 686 nM (active); in experiment [5], 24.3 µM (active) and 30.6 µM (active). Also, the Potency entry in experiment [3] and in experiment [6] was “inactive” in each case.
In the case of `Oc1ccc(C(c2ccc(O)cc2)(C(F)(F)F)C(F)(F)F)cc1`, the Potency entry in experiment [1], in experiment [3] and in experiment [6] was “inactive” in each case. For the same compound, the Potency in [2] was 60.8 µM (active) and 68.6 µM (active).
With `COc1ccc(OC)c(C=O)c1`, the Potency entry in experiment [1], in experiment [2], in [3] and in experiment [6] was “inactive” each time.
On to `Clc1ccc(-c2ccc(Cl)c(Cl)c2Cl)c(Cl)c1Cl`, for which the Potency result in [1], in experiment [2], in experiment [3], in experiment [4] and in [6] was “inactive” each time.
For `C=CCOC(N)=O`, the Potency entry in experiment [1], in [2], in experiment [3], in experiment [4], in [5] and in experiment [6] was “inactive” throughout.
For `CC(=O)/C=C/c1ccc2c(c1)OCO2`, the Potency entry in [1] and in [3] was “inactive” in each case. In addition, the Potency in [5] is 61.4 µM (active).
For `Clc1ccc(CO/N=C(\Cn2ccnc2)c2ccc(Cl)cc2Cl)c(Cl)c1`, the Potency was 16.8 µM (active) in [2], 8.41 µM (active) in experiment [5], 25.1 µM (active) in experiment [9] and 1.41 µM (active) in experiment [8]. Also, the Potency entry in [3], in experiment [7] and in [6] was “inactive” throughout.
`Oc1ccc(C2(c3ccc(O)cc3)c3ccccc3-c3ccccc32)cc1`: the Potency in experiment [2] is 68.6 µM (active). Also, the Potency result in [3] was “inactive”.
Regarding `CCOC(=O)CC(=O)CCl`, the Potency entry in experiment [3], in experiment [4], in experiment [5] and in experiment [6] was “inactive” each time.
